In PubChem BioAssay (NCI) one finds growth data, which are given here for 9 compounds.

Some test systems named below: NCI-H23 lung; NCI-H226 lung; NCI-H322M lung; HOP-62 NSCLC; NCI-H460 lung; HOP-92 NSCLC; NCI-H522 lung; A549/ATCC NSCLC; 786-0 renal; COLO 205 colon; DU-145 prostate; K-562 leukemia; MALME-3M melanoma; MDA-MB-231 breast; RXF 393 renal; SF-295 CNS; SF-539 CNS; UACC-257 melanoma; M14 melanoma; SF-268 CNS.
Common to all, as to experiment: NCI-60 one-dose screen, 48 h (100 = growth as untreated, 0 = no growth, -100 = all killed)
Holding throughout (settings): 10 µM unless noted

Each structure is given as a SMILES string. About 83,000 compounds went through this panel and 20% of them were active in at least one assay; those are over-represented in the sample as a whole.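 Step 1: grow cells in 96-well plates. Step 2: add test compound at a single concentration. Step 3: incubate 48 h. Step 4: record percent growth.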 A number with no mark means an inactive call. The source made the active and inactive calls. How the source made its calls: active means growth percent below 10; inactive means the rest.

With `NC(N)=N/N=C\c1cccc(OCc2ccccc2)c1`, the growth with NCI-H23 lung was 79.5%; in the assay on NCI-H226 lung it was 86.2%; with NCI-H322M lung it was 91.7%; with HOP-62 NSCLC it was 79.6%; in the assay on NCI-H460 lung, 95.3%; in the assay on HOP-92 NSCLC it was 40.9%. In addition, the growth is 61.8% in the assay on NCI-H522 lung; 87.9% in the assay with A549/ATCC NSCLC; 79.6% in the assay with 786-0 renal; -70.9% (active) in the assay with COLO 205 colon; 101% in the assay on DU-145 prostate; 27.1% with K-562 leukemia. In addition, the growth was 85.8% in the assay on MALME-3M melanoma; 76% with MDA-MB-231 breast; 62.1% in the assay on RXF 393 renal; 85.1% in the assay on SF-295 CNS; 77.5% with SF-539 CNS; 70.8% in the assay with UACC-257 melanoma. In addition, the growth in the assay with M14 melanoma was 59.7%.
Consider `CCOC(=O)C(Nc1ccccc1)C(=O)OCC`, for which the growth is 108% with NCI-H23 lung; 99.6% with NCI-H226 lung; 88.1% in the assay on NCI-H322M lung; 101% in the assay on HOP-62 NSCLC; 115% in the assay with NCI-H460 lung; 72.9% in the assay on HOP-92 NSCLC. Further, the growth was 102% with NCI-H522 lung; 100% in the assay on A549/ATCC NSCLC; 110% in the assay with 786-0 renal; 119% with COLO 205 colon; 122% with DU-145 prostate; 92.4% in the assay with K-562 leukemia. Also, the growth is 93.2% in the assay on MALME-3M melanoma; 105% with MDA-MB-231 breast; 114% in the assay with RXF 393 renal; 122% with SF-268 CNS; 111% in the assay with SF-539 CNS; 112% in the assay with UACC-257 melanoma. In addition, in the assay with M14 melanoma, the growth is 103%.
For `CCN(CC)CCC(CNc1ccnc2cc(Cl)ccc12)c1ccc(O)cc1` (stereo unspecified), the growth was 91.3% in the assay on NCI-H23 lung; 102% in the assay on NCI-H226 lung; 72.7% in the assay with NCI-H322M lung; 87.4% in the assay with HOP-62 NSCLC; 54.2% in the assay with NCI-H460 lung; 53.3% in the assay with HOP-92 NSCLC. Besides, the growth in the assay on NCI-H522 lung was 97.9%; in the assay on A549/ATCC NSCLC it was 97.8%; with 786-0 renal, 92.3%; with COLO 205 colon it was 71.5%; in the assay with DU-145 prostate it was 91.4%; in the assay with K-562 leukemia, 10.6%. Besides, the growth with MALME-3M melanoma was 93.5%; with MDA-MB-231 breast, 74.1%; with RXF 393 renal, 52.5%; in the assay with SF-268 CNS it was 69.5%; in the assay on SF-539 CNS, 88.4%; with UACC-257 melanoma, 93.4%. The growth in the assay on M14 melanoma was 6.04% (active).
`C/C(CC(=O)NNc1ccc([N+](=O)[O-])cc1)=N\Nc1ccc([N+](=O)[O-])cc1`: the growth in the assay with NCI-H23 lung was 87.5%; in the assay on NCI-H226 lung, 96.2%; in the assay on NCI-H322M lung it was 71.7%; in the assay with HOP-62 NSCLC, 83%; in the assay with NCI-H460 lung it was 27.9%; with HOP-92 NSCLC, 90.5%. Also, the growth in the assay on NCI-H522 lung is 60.8%; with A549/ATCC NSCLC it was 56.1%; with 786-0 renal it was 55.3%; in the assay on COLO 205 colon, 48.8%; in the assay on DU-145 prostate, 62.1%; in the assay with K-562 leukemia, 12.9%. The growth in the assay on MALME-3M melanoma is 93.4%; with MDA-MB-231 breast it was 47%; with RXF 393 renal, 118%; in the assay on SF-268 CNS, 83.8%; with SF-539 CNS, 68.2%; in the assay with UACC-257 melanoma, 99.6%. Besides, the growth in the assay with M14 melanoma was 25.5%.
On to `COc1cccc(/C=N/N=C(N)N)c1`, for which the growth is 103% in the assay on NCI-H23 lung; 98.3% in the assay on NCI-H226 lung; 114% in the assay on NCI-H322M lung; 104% with HOP-62 NSCLC; 111% in the assay with NCI-H460 lung; 91.1% in the assay on HOP-92 NSCLC. Moreover, the growth was 97.4% in the assay with NCI-H522 lung; 102% with A549/ATCC NSCLC; 117% in the assay on 786-0 renal; 109% in the assay on COLO 205 colon; 102% with DU-145 prostate; 94.5% in the assay on K-562 leukemia. Moreover, the growth with MALME-3M melanoma was 111%; in the assay with MDA-MB-231 breast, 91.4%; with RXF 393 renal, 106%; in the assay with SF-268 CNS, 101%; with SF-539 CNS, 84.5%; in the assay on UACC-257 melanoma it was 97.1%. Moreover, the growth with M14 melanoma was 93.8%.
`Cc1cc(O)ccc1C1=NN(c2ccc(S(N)(=O)=O)cc2)C(=O)CC1`: the growth in the assay with NCI-H23 lung is 64.3%; in the assay with NCI-H226 lung, 94.6%; in the assay with NCI-H322M lung it was 121%; in the assay on HOP-62 NSCLC, 80.2%; with NCI-H460 lung it was 12.1%; in the assay with HOP-92 NSCLC it was 89.7%. Further, the growth in the assay with NCI-H522 lung is -36.6% (active); in the assay with A549/ATCC NSCLC, 43.9%; with 786-0 renal, 60.4%; in the assay with COLO 205 colon, 55.6%; in the assay on DU-145 prostate, 89.9%; with K-562 leukemia, 15.7%. The growth in the assay with MALME-3M melanoma was 45.3%; in the assay on MDA-MB-231 breast, 73.8%; with SF-268 CNS, 68.5%; in the assay on SF-295 CNS, 30.4%; in the assay with SF-539 CNS, 45.1%; with UACC-257 melanoma it was 59.7%. The growth with M14 melanoma is 29.7%.
Take `NS(=O)(=O)c1ccc(N2N=C(c3ccc(Br)cc3)CC2c2cn(-c3ccccc3)nc2-c2ccc(Cl)cc2)cc1` (stereo unspecified): the growth in the assay on NCI-H23 lung was 88.3%; with NCI-H226 lung, 103%; with NCI-H322M lung, 92.5%; with HOP-62 NSCLC, 98.2%; in the assay on NCI-H460 lung, 81.6%; with HOP-92 NSCLC, 157%. Also, the growth is 89.9% in the assay with NCI-H522 lung; 76.8% in the assay on A549/ATCC NSCLC; 97.9% in the assay on 786-0 renal; 86.3% with COLO 205 colon; 94.7% with DU-145 prostate; 63% in the assay on K-562 leukemia. The growth in the assay on MDA-MB-231 breast was 99%; in the assay on RXF 393 renal it was 88.9%; in the assay with SF-268 CNS, 84.7%; in the assay on SF-295 CNS, 92.7%; in the assay with SF-539 CNS it was 104%; with UACC-257 melanoma, 96.7%. Besides, in the assay on M14 melanoma, the growth was 83.7%.
Turning to `CCCCN(CCCC)CCC(=O)c1ccc(OC)c2ccccc12`, the growth in the assay with NCI-H23 lung is 111%; with NCI-H226 lung it was 95.7%; in the assay with NCI-H322M lung it was 104%; in the assay on HOP-62 NSCLC it was 101%; with NCI-H460 lung it was 109%; in the assay with HOP-92 NSCLC, -13.7% (active). Besides, the growth with NCI-H522 lung is 90.6%; in the assay with A549/ATCC NSCLC, 80.1%; with 786-0 renal, 65.5%; in the assay on COLO 205 colon it was 60.1%; in the assay on DU-145 prostate it was 79.4%; in the assay with K-562 leukemia, 67.1%. The growth is 124% in the assay on MALME-3M melanoma; 106% with MDA-MB-231 breast; 95% in the assay on SF-268 CNS; 100% in the assay with SF-295 CNS; 87% in the assay with SF-539 CNS; 86.4% in the assay on UACC-257 melanoma. In addition, in the assay on M14 melanoma, the growth was 104%.
As for `Cc1ccccc1CNc1ncnc2[nH]ncc12`, the growth in the assay on NCI-H23 lung was 109%; in the assay on NCI-H226 lung it was 91.9%; with NCI-H322M lung it was 114%; in the assay with HOP-62 NSCLC, 99.3%; in the assay on NCI-H460 lung, 104%; with HOP-92 NSCLC, 64.3%. For the same compound, the growth in the assay on NCI-H522 lung was 47.7%; in the assay with A549/ATCC NSCLC it was 91%; with 786-0 renal, 97.3%; with COLO 205 colon, 92.2%; in the assay with DU-145 prostate, 103%; in the assay on K-562 leukemia it was 46.8%. The growth was 114% in the assay on MALME-3M melanoma; 106% in the assay on MDA-MB-231 breast; 95.4% in the assay with SF-268 CNS; 84.3% in the assay with SF-295 CNS; 97.6% with SF-539 CNS; 107% in the assay with UACC-257 melanoma. Besides, the growth in the assay on M14 melanoma is 103%.
